G9a block – qHTS Assay for Inhibitors of Histone Lysine Methyltransferase G9a; Histone-lysine N-methyltransferase EHMT2 (Homo sapiens), Q96KQ7; G9a H3K9 monomethylation, AlphaScreen, 2 h; Potency, µM (titrated, usually from 102 µM), for the others: top-dose activity, negative = inhibition, most hits filed as inhibitors; 8.8% of 350,000 active; AID 504332, 2011; note: % is set by controls: 0 for no effect and ±100 for the full control effect; nearly all actives have a fitted effect of over 75% in size
Target sequence (Q96KQ7 913-1193 limits assumed): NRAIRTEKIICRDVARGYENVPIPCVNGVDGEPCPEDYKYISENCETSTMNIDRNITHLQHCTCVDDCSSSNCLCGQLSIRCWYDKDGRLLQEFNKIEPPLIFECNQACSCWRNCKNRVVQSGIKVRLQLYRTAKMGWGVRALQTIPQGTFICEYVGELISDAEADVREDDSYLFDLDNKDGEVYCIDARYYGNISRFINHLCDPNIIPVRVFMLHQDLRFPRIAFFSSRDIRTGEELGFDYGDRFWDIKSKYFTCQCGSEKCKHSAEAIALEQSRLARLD
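Step 1: enzyme (final 20 nM) with compound, 15 min RT. Step 2: substrate peptide 500 nM and SAM 20 uM, 2 h RT. Step 3: anti-H3K9me1 antibody and AlphaScreen beads, 10 min, then plate read.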
HP1b binding inh – HTS for Inhibitors of HP1-beta Chromodomain Interactions with Methylated Histone Tails; Chromobox protein homolog 1 (Homo sapiens), P83916; Potency, µM (top dose mostly 114 µM), inactives show top-dose activity change, negative = inhibition, most hits filed as inhibitors; AID 540317, 2011; 0.56% of 390,000 active; AlphaScreen HP1-beta / biotin-H3K9me3 peptide binding; note: nearly all actives have a fitted effect of over 70% in size
Target sequence (P83916 whole entry, looked up): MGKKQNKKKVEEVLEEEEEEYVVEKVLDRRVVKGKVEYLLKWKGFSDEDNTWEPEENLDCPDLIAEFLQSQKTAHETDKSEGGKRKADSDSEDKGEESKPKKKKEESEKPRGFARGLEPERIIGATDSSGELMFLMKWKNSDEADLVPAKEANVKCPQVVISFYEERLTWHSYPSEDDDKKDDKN
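AlphaScreen: HP1-beta (50 nM) preformed 30 min with biotin-H3(1-18)K9me3 peptide (50 nM) in PBS pH 7.4, 0.01% Tween-20. Compound added for 30 min at RT, then streptavidin donor/nickel chelate acceptor beads (10 ug/mL) for 30 min.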
BAZ2B inh – qHTS Assay for Inhibitors of BAZ2B; Bromodomain adjacent to zinc finger domain protein 2B (Homo sapiens), Q9UIF8; AlphaScreen BAZ2B-H3K14Ac peptide displacement; Potency, µM (top dose mostly 114 µM), without a hit: at the top dose activity change, negative = inhibition, usual class: inhibitors; 4.4% of 360,000 active; note: % is set by controls: 0 for no effect and ±100 for the full control effect; nearly all actives have a fitted effect of over 60% in size
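BAZ2B 50 nM plus b-H3(5-23)K14Ac 50 nM, PBS pH 7.4/0.01% Tween-20, 30 min RT; compound added (max 110 uM), 30 min RT; streptavidin donor/Ni-chelate acceptor beads 10 ug/mL final, 20 min dark; AlphaScreen read.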
Sfp inh – qHTS Assay for Inhibitors of Bacillus subtilis Sfp phosphopantetheinyl transferase (PPTase) | Potency, µM, inactives show largest response in the series, negative = inhibition, most hits filed as inhibitors | 3.5% of 310,000 active | 4'-phosphopantetheinyl transferase ffp (Bacillus subtilis), Q9F4F7 | Biochemical Sfp PPTase activity, qHTS;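 note: the enzyme is Sfp with the accession as filed and its product quenches rhodamine fluorescence; 0% = enzyme reaction without inhibitor and -100% = no enzyme wells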
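Fluorescence-quenching assay with 15 nM Sfp, 5 uM rhodamine-CoA and 12.5 uM BHQ-2-labelled ybbR peptide in pH 7.6 Hepes/MgCl2 buffer. Enzyme was pre-incubated with compound for 15 min at room temperature. Rate was taken from the 30-min fluorescence change (525/598 nm).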
JMJD2A Tudor inh – qHTS Assay for Inhibitors of JMJD2A-Tudor Domain | Potency, µM (doses to about 114 µM), without a hit: at the top dose activity change, negative = inhibition, hits mostly inhibitors | 4.4% of 390,000 active | AlphaScreen JMJD2A-Tudor / H3K4me3 peptide binding; note: % is set by controls: 0 for no effect and ±100 for the full control effect; nearly all actives have a fitted effect of over 50% in size
* marks the source's active call; other numbers are inactive results; ? = inconclusive; · = no result shown; [ ] = another dose, or the depositor's remark. An excerpt weighted towards active compounds, which were near 12% of everything screened. Calls come from the whole dose curve; as a rule, active = well fitted curve in the direction sought with a large enough effect; inconclusive = small, poorly fitted or top-dose-only effect, or another doubt; inactive = no such curve, though single readings can be large; an effect the other way counts as inactive or inconclusive. Potency is the fitted concentration of half-maximal effect.

SMILES	G9a block	HP1b binding inh	BAZ2B inh	Sfp inh	JMJD2A Tudor inh
COc1ccc(S(=O)(=O)N(C)c2ccc(C(N)=O)cc2)cc1	-2%[59 µM]	21%	2%	12%	-4%
CCc1nc(SC)ncc1C(=O)N1CCN(c2cc(Cl)ccc2C)CC1	-6%[59 µM]	7%	-1%	·	-19%
COc1ccc(NC(=O)Cn2c(SCc3c(F)cccc3Cl)nc3ccncc32)cc1OC	?	13%	2%	·	?
CN1C2CCC1CC(NC(=O)c1cc(S(=O)(=O)N(C)C)c(Cl)cc1Cl)C2 (configuration not stated)	6%[59 µM]	27%	11%	·	6%
COc1ccc(N2CCN(C(=O)c3cn(Cc4ccccc4)nc3-c3cccnc3)CC2)cc1	8.9µM*	4%	-36%	·	-31%
O=C(COC(=O)c1cc(S(=O)(=O)N2CCc3ccccc3C2)ccc1Cl)NCc1ccco1	40µM*	?	?	45µM*	79µM*
C=CC[n+]1c(C)csc1Nc1ccc(C(=O)O)cc1	?	46%	?	-9%	-14%
Cc1nc2ccn(Cc3cccs3)c(=O)c2cc1C(=O)NCc1ccccc1	4%[59 µM]	-17%	-30%	·	-20%
C#CCOCCOCCOCCNc1nc(N2CCN(C(=O)CCCCCCCCCCNC(=O)[C@@H](CCC(=O)O)n3cc(CCCCCN)nn3)CC2)nc(N2CCN(C(=O)CCCCCCCCCCNC(=O)[C@H](CO)n3cc(CCCSC)nn3)CC2)n1	-11%[2.33 µM]	28%	?	·	45µM*
Cc1ccc(NC(=O)C(NC2CCCc3ccccc32)c2ccccc2)c([N+](=O)[O-])c1 (configuration not stated)	11µM*	25µM*	45µM*	-41%	4.5µM*
Cc1ccc(-n2ncc(C(=O)NCCCN3CCCCC3)c2C2CCN(C(=O)OC(C)(C)C)CC2)c(C)c1	-20%[59 µM]	28%	5%[57.1 µM]	·	-7%
Cc1cccc(CN2C(=O)c3ccccc3Sc3ccc(C(=O)NCc4ccco4)cc32)c1	-17%[59 µM]	-1%	-14%	·	-27%
CN(C)C(=S)c1ccc(N(C)C)cc1	7.9µM*	?	?	16µM*	-22%
CC(Oc1ccc(Cl)cc1)C(=O)Nc1ccccc1N1CCOCC1 (configuration not stated)	·	63%	·	·	20%
CN(C)c1ccc(CNC(=O)C2CCN(c3nnc(-n4cccc4)s3)CC2)cc1	?	7%	-4%[57.1 µM]	·	-28%
O=c1cc(-c2ccccc2)n2c(SCc3cccc([N+](=O)[O-])c3)nnc2[nH]1	?	45%	4%	·	-2%
CNC(=S)N(CCc1c(C)[nH]c2ccc(F)cc12)Cc1ccco1	71µM*	-13%	?	3%	?
S=c1nc(-c2ccccc2)[nH]n1-c1ccccc1	?	?	-37%	40µM*	22µM*
Cc1ccc(-c2cc(C(=O)N3CCN(c4ccc(F)cc4)CC3)c3ccccc3n2)o1	45µM*	-17%	40µM*	25µM*	56µM*
CCOC(=O)N1CCN(S(=O)(=O)c2ccc(C(=O)N(CCCN(C)C)c3nc4ccc(CC)cc4s3)cc2)CC1	?	8%	-36%	-23%	?
O=C1Nc2ccc(Br)cc2C1Cc1ccccc1F (configuration not stated)	·	44%	1%	5%	-12%
COc1ccc(C)cc1NC(=O)CN1CCN(S(=O)(=O)c2ccc(Cl)cc2)CC1	14µM*	16%	9%	9%	-6%
CC12C=C(/C=C/c3ccc(Br)cc3)C(C)(C1)[C@H](c1ccc(Br)cc1)CC2=O (some centres not stated)	·	·	·	-8%	·
CCOc1ccc2oc(=O)cc(CN3CCN(C(=O)c4ccc(Cl)cc4)CC3)c2c1	-30%[59 µM]	26%	-13%	·	-20%
CC(=O)NS(=O)(=O)c1ccc(Nc2ccc([N+](=O)[O-])c3nonc23)cc1	-14%[59 µM]	-5%	50µM*	6%	-2%
SMILES	G9a block	HP1b binding inh	BAZ2B inh	Sfp inh	JMJD2A Tudor inh
O=C(Oc1ccc(C(=S)N2CCOCC2)cc1Cl)c1ccccc1F	-9%[0.501 µM]	-14%	-31%	56µM*	-35%
CC(C)OC(=O)c1cc(-c2ccc(C=O)o2)ccc1Cl	?	14%	-33%	-11%	5%
CCOc1cc(N2CCOCC2)c(OCC)cc1NCC(=O)N1CCN(Cc2ccccc2)CC1	·	20µM*	20µM*	56µM*	0.79µM*
Cc1noc(C)c1C(=O)Nc1ccc(S(=O)(=O)N2CCC(C)CC2)cc1	22µM*	33%	-6%	·	-11%
O=c1c2c(nc3c(-c4ccccc4)c[nH]n13)CCC2	-7%[59 µM]	20%	-2%	5%	-10%
Oc1ccc(-c2csc(Nc3ccccn3)n2)cc1	71µM*	3%	?	3%	-27%
Cc1c(N2C(=O)/C(=C/c3ccccc3)SC2=S)c(=O)n(-c2ccccc2)n1C	21%[0.501 µM]	-6%	-37%	-25%	-22%
O=[N+]([O-])c1cccc(/C=N/n2c(-c3cccnc3)n[nH]c2=S)c1	1.8µM*	?	-37%	?	4µM*
CC1CCN(CCCCOc2ccccc2[N+](=O)[O-])CC1	?	?	?	-31%	4.5µM*
COc1ccccc1C1/C(=C(\O)c2ccc3c(c2)OCCO3)C(=O)C(=O)N1Cc1cccnc1 (configuration not stated)	?	1%[57 µM]	?	4%	50µM*
CCCCc1nc(SCc2ccc([N+](=O)[O-])cc2)n[nH]1	·	44%	-2%	16%	-6%
Clc1ccc(OCCn2ccnc2)c(Cl)c1	?	?	50µM*	-13%	3.5µM*
COc1cc(/C=C2\SC(=S)N(CC(=O)O)C2=O)ccc1OS(=O)(=O)c1ccc(C)cc1	5%[0.501 µM]	?	6%	·	?
CCc1ccccc1NC(=O)Cn1nc(-c2cc(C)ccc2C)c2c(c1=O)CCCC2	-5%[59 µM]	18%	-6%	·	-13%
CCN(CC)C(=O)Cn1cnc2c1c(=O)n(C)c(=O)n2C	56µM*	15%	-2%	7%	-5%
COc1ccc2[nH]c(=O)c(CN(C3CCCCC3)C(c3nnnn3Cc3ccco3)C(C)C)cc2c1 (configuration not stated)	22µM*	?	-9%	3.2µM*	?
O=C(COc1cccc2cccnc12)N/N=C/c1ccc(O)cc1	-5%	-14%	-17%	9%	-20%
O=C1/C(=C/c2ccccn2)SC(=S)N1CCc1ccccc1	?	12%	-23%	28%	-17%
CCC1=NN2C(=N)/C(=C\c3cccn3-c3ccc(OC)cc3)C(=O)N=C2S1	?	-12%	32µM*	-5%	79µM*
CCOc1ccc(NC(=O)N(Cc2cn(CC)c3ccccc23)C2CCCCCC2)cc1	?	13%	·	·	?
O=c1[nH]c(Cc2ccccn2)nc2scc(-c3ccc(Cl)cc3)c12	40µM*	43%	3%	-26%	-24%

Screening results (PubChem BioAssay)
